Screening data deposited in PubChem by National Center for Advancing Translational Sciences (NCATS).
HP1b binding inh = HTS for Inhibitors of HP1-beta Chromodomain Interactions with Methylated Histone Tails; AlphaScreen HP1-beta / biotin-H3K9me3 peptide binding; Potency, µM (highest dose often 114 µM), hits mostly inhibitors; hit rate 0.56% among 390,000; AID 540317, 2011; further: nearly all actives have a fitted effect of over 70% in size
Target sequence (P83916 whole entry, looked up): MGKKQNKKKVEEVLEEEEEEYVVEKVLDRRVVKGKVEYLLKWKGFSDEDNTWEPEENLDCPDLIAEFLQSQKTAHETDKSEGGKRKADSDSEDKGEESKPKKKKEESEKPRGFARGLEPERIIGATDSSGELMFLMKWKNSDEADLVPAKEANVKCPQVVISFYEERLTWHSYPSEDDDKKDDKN
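HP1-beta protein (50 nM final) preincubated 30 min at room temperature with biotinylated H3(1-18)K9me3 peptide (50 nM) in PBS pH 7.4, 0.01% Tween-20, then compound added for 30 min. AlphaScreen streptavidin donor/nickel chelate acceptor beads (10 ug/mL final), 30 min dark, luminescence read.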
Six1-Eya2 blk = qHTS Assay for Inhibitors of the Six1/Eya2 Interaction; Homeobox protein SIX1 (Homo sapiens) + Protein phosphatase EYA2 (Homo sapiens), …; activity change, % (no concentration beside the values); hit rate 0.56% among 360,000; AlphaScreen GST-Six1/His-Eya2 binding, biochemical; hits give low values; in the data active means activity change below about -65%; inconclusive means mostly about -30% to -63%
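GST-Six1 + His-Eya2 (5X stock: 250/500 nM); Tris pH 8.0, 300 mM NaCl, 0.05% BSA, 0.02% Tween 20; GSH donor/Ni acceptor beads; 1 h 37 °C dark; AlphaScreen readout.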
JMJD2A Tudor = qHTS Assay for Inhibitors of JMJD2A-Tudor Domain; Lysine-specific demethylase 4A (Homo sapiens), O75164; AlphaScreen JMJD2A-Tudor / H3K4me3 peptide binding; Potency, µM (doses to about 114 µM), actives largely listed as inhibitors; hit rate 4.4% among 390,000; AID 504339, 2011; further: nearly all actives have a fitted effect of over 50% in size
G9a inh = qHTS Assay for Inhibitors of Histone Lysine Methyltransferase G9a; G9a H3K9 monomethylation, AlphaScreen, 2 h; Potency, µM (highest dose often 102 µM), usual class: inhibitors; hit rate 8.8% among 350,000; further: nearly all actives have a fitted effect of over 75% in size
Target sequence (Q96KQ7 913-1193 limits assumed): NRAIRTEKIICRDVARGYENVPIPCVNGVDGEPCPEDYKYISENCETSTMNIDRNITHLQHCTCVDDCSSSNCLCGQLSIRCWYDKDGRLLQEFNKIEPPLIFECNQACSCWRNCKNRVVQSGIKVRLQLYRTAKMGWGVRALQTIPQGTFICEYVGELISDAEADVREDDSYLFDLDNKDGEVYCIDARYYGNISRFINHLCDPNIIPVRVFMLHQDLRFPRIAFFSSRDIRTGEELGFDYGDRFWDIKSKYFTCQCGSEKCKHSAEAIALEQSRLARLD
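Signal arises when biotinylated H3K9 peptide, once monomethylated, bridges streptavidin donor and antibody-captured acceptor beads. Enzyme at 20 nM was preincubated 15 min with test compounds; peptide 500 nM and SAM 20 uM then reacted for 2 h.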
BAZ2B inh = qHTS Assay for Inhibitors of BAZ2B; Potency, µM (highest dose often 114 µM), usual class: inhibitors; AlphaScreen BAZ2B-H3K14Ac peptide displacement; AID 504333, 2011; hit rate 4.4% among 360,000; further: nearly all actives have a fitted effect of over 60% in size
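AlphaScreen displacement: compounds (up to 110uM) incubated 30 min at room temperature with a preformed 50 nM BAZ2B/50 nM biotinylated H3K14Ac peptide complex in PBS pH 7.4 with Tween-20. Donor and acceptor beads at 10 ug/mL final added, 20 min light-protected before reading.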
CtBP-E1A blk = qHTS Assay for Inhibitors of the CtBP/E1A Interaction | activity change, % (no concentration beside the values) | AlphaScreen GST-E1A/His-CtBP binding, 1536-well; hits give low values | hit rate 0.49% among 340,000 | CtBP / adenovirus E1A interaction (AlphaScreen) | AID 651724, 2012; in the data active means activity change below about -65%; inconclusive means mostly about -30% to -63%
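Protein mix (5X: 125 nM each GST-E1A, His-CtBP) was incubated with pinned compound 2 h at 37 deg C in dark, in 50 mM Tris pH 8.0 buffer with 300 mM NaCl. Glutathione donor and nickel acceptor beads followed; AlphaScreen signal read after 1 h.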
Numbers stand for hits; - = inactive; ? = inconclusive; . = no result shown; ! = not active in a repeat; [ ] = another dose, or the depositor's remark. In the library only some 10% were active in any assay of this set; here they are far more common. Unless noted, the call rests on the fitted dose curve; in most records, active means well fitted inhibition curve with a large enough effect; inconclusive means small, poorly fitted or top-dose-only effect; inactive means no such curve, though single readings can be large or run the other way.

SMILES	HP1b binding inh	Six1-Eya2 blk	JMJD2A Tudor	G9a inh	BAZ2B inh	CtBP-E1A blk
Cn1c(=O)c(C(=O)COC(=O)c2cc(C3CC3)nc3ccccc23)c(N)n(Cc2ccccc2)c1=O	-	-	-	79µM	-	.
CC[n+]1c(/C=C/c2c[nH]c3ccccc23)ccc2cc(C)ccc21	-	-	?	35.5µM	?	?
O=S(=O)(Nc1ccc(-n2cccc2)cc1)c1ccc(Cl)c(Cl)c1	-	-	?	?	?	.
N#C/C(=C\c1ccc(-c2ccc(C(=O)O)cc2)o1)C(=O)Nc1ccccc1C(=O)O	-	.	79µM	?	?	.
COc1ccc(C(=O)N2CCCC(C(=O)O)C2)c2ccccc12 (stereo unspecified)	-	-	-	44.7µM	-	-
Cn1c(SCC(=O)c2ccc3c(c2)OCCO3)nnc1C(F)(F)F	-	-	-	56.2µM	-	.
CC(OC(=O)c1cccnc1Cl)C(=O)Nc1ccc2c(c1)OCO2 (stereo unspecified)	-	-	-	.	.	.
CCN(CC)c1cc(Cl)c2nonc2c1N	?	-	?	32µM	?	-
CN(Cc1ccon1)C(=O)CC1C(=O)NCCN1Cc1ccccc1C(F)(F)F (stereo unspecified)	-	-	-	-[12.7 µM]	-	-
O=C(O)c1ccc(NC(=O)c2ccccc2NC(=O)c2ccccc2Cl)cc1	-	-	-	-	-	-
CCOc1ccc(-c2c(C)nn3c(C)c(C(=O)NCCc4ccccc4)cnc23)cc1OCC	-	.	-	-	-	.
Cc1cccc2nc(CSc3ccccc3N)cn12	-	-	-	.	.	-
Cc1ccc(-c2cc3c(nn2)-c2ccccc2C3=O)cc1	-	-	-[11.4 µM]	.	?	-
CCOC(=O)c1c(C)oc2c1c(C=NC1CCS(=O)(=O)C1)c(O)c1ccccc12 (stereo unspecified)	-	-	-	-	-	-
COc1ccc(C(C(=O)NC2CCCCC2)N(Cc2ccco2)C(=O)c2ccccn2)c(OC)c1 (stereo unspecified)	-	-	-	10µM	-	-
O=C(NCCCl)NNc1c(Cl)cc(Cl)cc1Cl	-	-	-	?	.	-
COc1ccc(N/C=C/C(=C(C#N)C#N)N(C)C)cc1	-	-	-	.	-	-
COc1ccccc1NS(=O)(=O)c1cc(NC(=O)CNC(=O)c2ccc(C)s2)ccc1Cl	-	?	-	-	-	?
CN(C(=O)c1ccc2c(c1)N(Cc1ccccc1F)C(=O)c1ccccc1S2(=O)=O)C1CCCCC1	-	.	-	-	-	.
Cc1ccc(NC(=O)CSc2nnc(Cc3cccn3C)n2-c2ccc(F)cc2)c(C)c1	-	-	-	28µM	?	-
CCN(CC)c1ccc(NC(=S)NC(=O)c2ccco2)cc1	45µM	-70	28µM	28µM	18µM	-
O=C(COc1ccc2ccccc2c1)NNC(=O)c1cnccn1	-	-	-	0.63µM	-	-
O=C(c1ccco1)N1CCN(CC(O)COc2ccc3oc4ccccc4c3c2)CC1 (stereo unspecified)	-	-	-	?	?	-
C=CCn1c(-c2cccc(S(=O)(=O)N(CC)CC)c2)n[nH]c1=S	-	-	12.6µM	3.55µM	.	-
C/C(CCN1CCCCc2nc(C)c(C)cc21)=N\OC[C@@H](O)[C@H]1O[C@@H]2OC(C)(C)O[C@@H]2[C@H]1O	.	.	.	50µM	-	.
SMILES	HP1b binding inh	Six1-Eya2 blk	JMJD2A Tudor	G9a inh	BAZ2B inh	CtBP-E1A blk
O=C(CN1CCN(c2ccc(O)cc2)CC1)Nc1ccc(S(=O)(=O)N2CCCC2)cc1	?	-	50µM	.	.	-
COc1ccc(S(=O)(=O)O)cc1P(=O)(c1ccccc1)c1ccccc1	-	-	-	-	-	-
CCCn1c(SCC(=O)NCC)nc2sc3c(c2c1=O)CCC3	-	-	-	-	-	-
Cn1c(=O)[nH]c(=O)c2c1nc(N1CCOCC1)n2Cc1ccccc1	-	.	-	-	-	.
CCCn1c(N)c(C(=O)CN(C)CC(=O)Nc2ccc(C)cc2)c(=O)[nH]c1=O	-	-	22.4µM	44.7µM	-	-
CCOC(=O)c1[nH]c2ccc(Br)cc2c1NC(=O)CCN1CCC(C(=O)OCC)CC1	-	-	-[11.4 µM]	50.1µM	-	-
COc1ccc(CCN(C)Cc2ccc(OC)c(OCc3ccccc3)c2)cc1OC	-	-	3.2µM	?	?	-
Cc1cc(S(=O)(=O)c2ccc([N+](=O)[O-])cn2)ccc1Br	-	-	-	.	.	-
CCc1cccc(C)c1NC(=O)C(C)Sc1nc2c(c(=O)[nH]1)CCCC2 (stereo unspecified)	-	.	-	-	-	.
O=C(c1ccccc1O)N(Cc1ccccc1)Cc1cccs1	.	.	-	.	.	.
